# Compound activity from PubChem.
# FUS yeast rescue = qHTS for Suppressors of FUS Proteinopathy: Primary screen using FUS-linked yeast assay | S. cerevisiae FUS-expressing, growth rescue, OD600, 24 h | Potency, µM (titrated, usually from 76.6 µM), usual class: activators | actives 0.24% (n = 390,000); note: nearly all actives have a fitted effect of over 55% in size
#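 Absorbance at 600 nm, taken 24hr after compound addition, measured rescue of FUS-yeast growth at 30C. Induction used 2% galactose with seeding at OD 0.005. Controls: CP55940 from 92uM final, DMSO only.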
# TDP43 rescue = qHTS of TDP-43 Inhibitors | TDP-43 expressing yeast growth rescue, BacTiter-Glo, 24 h | Potency, µM (titrated, usually from 46.1 µM), hits mostly activators | actives 1.8% (n = 410,000) | AID 652104, 2013; note: nearly all actives have a fitted effect of over 50% in size
#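 Growth rescue of TDP-43-toxic yeast measured as ATP luminescence (BacTiter-Glo). Cells grown to mid-log in raffinose, induced in galactose at OD600=0.02, exposed to compound 24 hr at 30 deg C.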
# aSyn yeast inh = qHTS of alpha-syn Inhibitors; Yeast expressing alpha-synuclein, growth rescue, BacTiter-Glo, 24 h; Potency, µM (series often up to 46.1 µM), hits mostly activators; actives 0.14% (n = 370,000); AID 652106, 2013; note: nearly all actives have a fitted effect of over 65% in size
#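 Readout is rescue of growth in alpha-synuclein-expressing yeast, so inhibitors of toxicity appear as activators. Growth after 24 hr at 30 deg C in galactose medium is quantified by luminescence.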
# GRP78 ERSR act = qHTS for Inducers of the Endoplasmic Reticulum Stress Response (ERSR) in Human Glioma: qHTS; U87-MG GRP78 promoter luciferase reporter, 16 h; Potency, µM, usual class: activators; actives 0.02% (n = 420,000); AID 602332, 2012; note: series mostly up to about 76 µM; nearly all actives have a fitted effect of over 35% in size
#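 Stably transfected U87-MG glioma cells carrying a GRP78-based luciferase sensor; 16 h compound incubation. Luminescence end-point read 10 min after Bright-Glo addition at room temperature.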
# Abeta yeast res = qHTS for compounds that reverse cellular toxicity of Amyloid beta (A-beta) peptide in yeast: Primary Screen; AID 1347071, 2019; yeast expressing A-beta42, growth rescue, OD600, 48 h; response scale: 0% DMSO, 100% iron-clioquinol control; actives 0.063% (n = 410,000); Potency, µM (top dose mostly 46.1 µM), hits mostly activators; note: nearly all actives have a fitted effect of over 55% in size
#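 Yeast growth medium received pinned compounds, then yeast cells expressing toxic A-beta were added; plates incubated at 30 C for 48 hr. Growth read as absorbance at 600 nm, normalized to DMSO and equimolar FeCl3 plus clioquinol controls.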
# MBNL1-CUG inh = qHTS Assay for Inhibitors of MBNL1-poly(CUG) RNA binding; Potency, µM (highest dose often 57.5 µM), most hits filed as inhibitors; TR-FRET MBNL1-His/biotin-(CUG)12 binding, 665/545 ratio; Muscleblind-like protein 1 (Homo sapiens), Q9NR56; actives 0.036% (n = 280,000); active = well fitted inhibition curve with a large enough effect in the signal ratio, with a control signal flat, not every such curve was filed as active; inconclusive = small, poorly fitted or top-dose-only effect, or effect the other way, or a change in a side signal; inactive = no such curve, though single readings can be large or run the other way; the % refers to the signal ratio
# Target sequence (Q9NR56 whole entry, looked up): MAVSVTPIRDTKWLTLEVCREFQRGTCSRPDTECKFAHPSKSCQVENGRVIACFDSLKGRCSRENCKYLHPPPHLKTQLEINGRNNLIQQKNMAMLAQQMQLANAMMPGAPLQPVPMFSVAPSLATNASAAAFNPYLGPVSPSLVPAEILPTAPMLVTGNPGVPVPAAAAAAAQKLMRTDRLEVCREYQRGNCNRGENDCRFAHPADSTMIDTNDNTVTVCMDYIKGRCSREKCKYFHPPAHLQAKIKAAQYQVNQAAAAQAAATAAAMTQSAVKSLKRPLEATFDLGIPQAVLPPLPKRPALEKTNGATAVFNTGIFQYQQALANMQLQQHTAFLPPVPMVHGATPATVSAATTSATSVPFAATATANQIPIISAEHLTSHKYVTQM
#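 Inhibition of protein-RNA binding appears as loss of TR-FRET between terbium anti-His antibody on MBNL1-His and streptavidin-XL665 on biotin-(CUG)12. Activity is normalized to buffer-only and uninhibited-complex controls.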
# A number is an active result; . = inactive; ? = inconclusive; / = not tested or not shown; [ ] = remark or other dose. A selection: hits, their analogues and other compounds. The true share with any hit is near 2%. Unless noted, calls come from the whole dose curve; as a rule, active = well fitted curve in the direction sought with a large enough effect; inconclusive = small, poorly fitted or top-dose-only effect, or another doubt; inactive = no such curve, though single readings can be large; an effect the other way counts as inactive or inconclusive.
SMILES,FUS yeast rescue,TDP43 rescue,aSyn yeast inh,GRP78 ERSR act,Abeta yeast res,MBNL1-CUG inh
CN(NC(=O)c1ccc(Cl)cc1)c1ncc(C(F)(F)F)cc1Cl,.,.,.,.,.,.
COc1ccc2cc3cc(C(=O)N(C)C4CCCCC4)oc3nc2c1,.,18µM,.,.,.,.
CC1CN(CC(=O)N2CCN(Cc3nccn3C)CC2)Cc2cc(Cl)ccc2O1 (configuration not stated),/,/,/,.,/,/
CCc1ccc(S(=O)(=O)NCc2nc(N3CCCC3)c3cccc(C)c3n2)cc1,/,/,/,.,/,/
Cc1nc(C)c(-c2csc(Nc3ccc(N)cc3)n2)s1,.,.,.,.,.,?
CCN(C(=O)CSc1nnc(-c2cccnc2)n1Cc1ccco1)c1ccccc1C,.,/,/,/,/,/
CCC1CN(C(=O)N2CCC(C(=O)N3CCN(c4cccc(C)c4C)CC3)CC2)c2ccccc2O1 (configuration not stated),?,.,/,.,.,/
O=C(NCCc1ccccc1)OCc1cn(Cc2ccccc2F)nn1,.,/,/,/,/,/
CC(=O)c1ccc(NC(=O)c2ccc(CSc3ccccc3)o2)cc1,.,16µM,.,.,.,.
Clc1ccc2nc(-c3ccco3)c(Cc3ccsc3)n2c1,.,.,.,.,.,/
O=[N+]([O-])c1ccc2c(c1)C=CC2,/,/,/,.,/,/
CCc1c(C)sc(NC(=S)Nc2cccnc2)c1C(=O)OC,.,25µM,.,.,.,.
Cn1c(=O)c(-c2ccccc2)c(O)c2ccccc21,.,20µM,.,.,.,.
Cc1ccc(-c2nnc(N3CCN(C(=O)c4cccs4)CC3)c3ccccc23)cc1,.,.,.,.,.,/
CCOc1cc(CNC(=O)CN2CCSc3ccccc32)cc(OCC)c1OCC,.,.,.,.,.,/
O=C(NCc1cccc2ccccc12)c1cccs1,.,13µM,.,.,.,/
CCc1cnc2ccccc2c1/C=C/c1ccc(N(C)C)cc1,/,/,.,.,/,/
c1ccc(OCc2nn3c(-c4ccccn4)nnc3s2)cc1,.,14.1µM,.,.,.,.
CCOC(=O)c1ccccc1NC(=O)Cn1c(=O)n(CCC(=O)N2CCc3ccccc3C2)c(=O)c2ccccc21,?,35.5µM,/,.,.,/
COc1ccc(N2C(=O)CC(SCc3ccc(Cl)cc3)C2=O)cc1 (configuration not stated),.,22µM,.,.,.,.
Cc1oc(-c2ccc(C(=O)N(C)Cc3ccccc3)cc2)nc1CN1CCc2ccccc21,20µM,.,.,.,.,/
O=S1(=O)c2c(cccc2N2CCC[C@H]2CO)OCCCN1C1CC1,.,/,/,/,/,/
CO[C@H](C(=O)[C@@H](O)[C@@H](C)O)C1Cc2cc3cc(O[C@H]4C[C@@H](O[C@H]5C[C@@H](O)[C@H](O)[C@@H](C)O5)[C@@H](O)[C@@H](C)O4)c(C)c(O)c3c(O)c2C(=O)[C@H]1O[C@H]1C[C@@H](O[C@H]2C[C@@H](O[C@H]3C[C@](C)(O)[C@H](O)[C@@H](C)O3)[C@H](O)[C@@H](C)O2)[C@H](O)[C@@H](C)O1 (some centres not stated),/,/,/,.,/,/
COc1ccc(CN2CCC3(CC2)c2ccccc2[C@@H](NC(=O)c2ccccc2OC)[C@@H]3O)cc1O,/,/,/,.,/,/
C#CCN1CC(N(C)CCOC(=O)c2ccc(OC)c(OC)c2)CS1(=O)=O (configuration not stated),.,/,/,/,/,/
SMILES,FUS yeast rescue,TDP43 rescue,aSyn yeast inh,GRP78 ERSR act,Abeta yeast res,MBNL1-CUG inh
CC1CCN(c2ccc(C(=O)O)cc2NS(=O)(=O)c2ccc(C(C)(C)C)cc2)CC1,.,/,/,/,/,/
Cc1cccc(CNC(=O)c2cnn(-c3nccc(-c4cc(C)sc4C)n3)c2C)n1,/,/,/,.,/,/
O=[N+]([O-])c1ncccc1OCc1ccccc1Br,?,?,.,.,.,?
CSc1ncnc2c1cnn2-c1ccc(C)cc1C,.,17.8µM,.,.,.,.
CCCCS/C(N)=N/N=C/c1ccccc1O,.,11.2µM,.,.,.,.
CSc1oc(-c2ccc(F)cc2)nc1S(=O)(=O)c1ccccc1,.,.,.,.,.,.
O=C(Nc1ccc(Br)cc1Cl)c1ccc(OCC2CCCO2)cc1 (configuration not stated),.,17.8µM,.,.,.,/
O=C(NC1CCCCN(Cc2cccc(C(F)(F)F)c2)C1=O)c1ccc(-c2ccccc2)cc1 (configuration not stated),.,/,/,/,/,/
Cc1ccc(C)c(OCc2nc3ccc(S(=O)(=O)Nc4c(C)n(C)n(-c5ccccc5)c4=O)cc3[nH]2)c1,35µM,.[0.397 µM],.,.,.,.
Nc1ncnc2c1ncn2C1CCCO1 (configuration not stated),.,35µM,.,.,.,/
COc1cccc(-c2nc(CCl)cs2)c1OC,.,14µM,.,.,.,.
CCc1ccc2occ(CC(=O)Nc3nnc(C)s3)c2c1,.,.,/,.,.,/
CC1CCCN(S(=O)(=O)c2ccc(NC(=O)CN3C(=O)NC(C)(c4ccccc4)C3=O)cc2)C1 (configuration not stated),28.2µM,.,.,.,.,/
CSc1ccccc1C(=O)NCc1nc(-c2cccc(NC(=O)c3ccoc3C)c2)oc1C,/,/,/,.,/,/
COc1ccc(-n2c(C)nc3sc4c(c3c2=O)CCC4)cc1,.,13µM,.,.,.,.
C/C(=N/NC(N)=S)c1cc2ccc(O)cc2oc1=O,.,.,.,.,11µM,/
Cn1ncc2c(Nc3ccc4ccccc4c3)ncnc21,.,10µM,.,.,.,?
CCOC(=O)C1CCCCN1S(=O)(=O)c1ccc2c(c1)CC(C)N2C(=O)C1CCC1 (configuration not stated),25µM,.,.,.,/,.
COC(=O)[C@]1(CNC(C)=O)CC(=O)N(Cc2ccc(Cl)cc2)[C@@H]1c1ccc(OC)cc1,.,/,/,/,/,/
O=C(NC(=S)Nc1ccc(S(=O)(=O)NC2CCCCC2)cc1)c1cccs1,?,22.4µM,?,.,?,?
